Bioassay records: PubChem BioAssay, National Center for Advancing Translational Sciences (NCATS)
G9a block – G9a (human) methyltransferase inhibition. G9a H3K9 monomethylation, AlphaScreen, 2 h. Potency, µM (doses to about 102 µM), without a hit: top-dose activity, negative = inhibition, usual class: inhibitors. 350,000 compounds, 8.8% hits; also: potency is read from the fitted curve at half-maximal effect; % is scaled to controls: 0 for no effect and ±100 for the full control effect; nearly all actives have a fitted effect of over 75% in size
Target sequence (Q96KQ7 913-1193 limits assumed): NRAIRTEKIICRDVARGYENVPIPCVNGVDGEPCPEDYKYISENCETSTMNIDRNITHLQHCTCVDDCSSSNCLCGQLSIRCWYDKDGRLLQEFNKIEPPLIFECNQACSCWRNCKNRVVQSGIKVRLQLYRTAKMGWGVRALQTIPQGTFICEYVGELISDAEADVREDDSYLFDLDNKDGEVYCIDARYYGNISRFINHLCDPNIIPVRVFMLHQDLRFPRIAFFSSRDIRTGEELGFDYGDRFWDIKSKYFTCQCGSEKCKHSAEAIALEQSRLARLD
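Readings reflect AlphaScreen signal from monomethyl-H3K9 antibody detection. HMT at 20 nM; substrate b-H3K9 500 nM; cofactor SAM 20 uM; 2 h RT reaction; compounds tested as titrations in qHTS with 15 min preincubation.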
Six1-Eya2 inh – inhibitors of human Six1/Eya2 interaction; Q15475+O00167; AlphaScreen GST-Six1/His-Eya2 binding, biochemical; active compounds read low; activity change, % (concentration not given with the values); 360,000 compounds, 0.56% hits; AID 651725; in the data active = activity change below about -65%; inconclusive = mostly about -30% to -63%; also: % is scaled to controls: 0 for no effect and ±100 for the full control effect
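Six1/Eya2 binding was read as AlphaScreen signal after compounds were pinned into GST-Six1 plus His-tagged Eya2 (5X stock 250/500 nM) in pH 8.0 Tris/NaCl/TCEP buffer, beads added, then incubated 1 h, 37 C, dark.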
CtBP-E1A blk – blocks the CtBP interaction with E1A; activity change, % (no concentration beside the values); 340,000 compounds, 0.49% hits; AlphaScreen GST-E1A/His-CtBP binding, 1536-well; active compounds read low; in the data active = activity change below about -65%; inconclusive = mostly about -30% to -63%; also: % is scaled to controls: 0 for no effect and ±100 for the full control effect
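In 5 uL wells, 23 nL compound meets equimolar GST-E1A and His-CtBP (5X stock 125 nM each) for 2 h, 37 °C. Beads (5X, 50 ug/mL) then 1 h, 37 °C, dark.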
HP1b binding inh – inhibitors of HP1-beta chromodomain binding to methylated histone tails | P83916 | AlphaScreen HP1-beta / biotin-H3K9me3 peptide binding | Potency, µM (series often up to 114 µM), without a hit: at the top dose activity change, negative = inhibition, usual class: inhibitors | 390,000 compounds, 0.56% hits | AID 540317; also: potency is read from the fitted curve at half-maximal effect; nearly all actives have a fitted effect of over 70% in size
Target sequence (P83916 whole entry, looked up): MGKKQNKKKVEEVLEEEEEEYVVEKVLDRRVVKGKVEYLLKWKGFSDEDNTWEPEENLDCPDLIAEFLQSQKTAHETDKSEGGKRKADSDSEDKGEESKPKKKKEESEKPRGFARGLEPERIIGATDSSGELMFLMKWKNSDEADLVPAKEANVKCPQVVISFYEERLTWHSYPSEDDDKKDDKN
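Compound inhibition of the preformed complex between 50 nM HP1-beta and 50 nM biotinylated H3K9me3 peptide was read by AlphaScreen. Buffer was PBS pH 7.4 with 0.01% Tween-20. Incubations ran 30 min at room temperature, with 10 ug/mL donor/acceptor beads.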
JMJD2A Tudor inh – inhibitors of human JMJD2A Tudor domain. O75164. AlphaScreen JMJD2A-Tudor / H3K4me3 peptide binding. Potency, µM (doses to about 114 µM), inactives show at the highest dose activity change, negative = inhibition, actives largely listed as inhibitors. 390,000 compounds, 4.4% hits. AID 504339; also: potency is read from the fitted curve at half-maximal effect; % is scaled to controls: 0 for no effect and ±100 for the full control effect; nearly all actives have a fitted effect of over 50% in size
BAZ2B block – BAZ2B (human) inhibition. Q9UIF8. AID 504333. 360,000 compounds, 4.4% hits. Potency, µM (titrated, usually from 114 µM), without a hit: at the top dose activity change, negative = inhibition, actives largely listed as inhibitors. AlphaScreen BAZ2B-H3K14Ac peptide displacement; also: potency is read from the fitted curve at half-maximal effect; % is scaled to controls: 0 for no effect and ±100 for the full control effect; nearly all actives have a fitted effect of over 60% in size
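Compounds, titrated to a top concentration of 110 uM, were incubated 30 min at room temperature with preformed BAZ2B/acetyl-K14 H3 peptide complex (50 nM each). Proximity signal was measured by AlphaScreen after 20 min with beads.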
* = called active by the depositor; ? = inconclusive; . = no result given; ! = not confirmed by another sample; [ ] = dose if it differs, or a comment. Rows were chosen to be rich in hits. Some 10% of all compounds tested hit in one or more screens of this group. Unless noted, calls follow the shape of the dose curve; as a rule, active = well fitted inhibition curve with a large enough effect; inconclusive = small, poorly fitted or top-dose-only effect; inactive = no such curve, though single readings can be large or run the other way.

SMILES	G9a block	Six1-Eya2 inh	CtBP-E1A blk	HP1b binding inh	JMJD2A Tudor inh	BAZ2B block
CC(=O)Nc1ccc(NC(=O)C(C)n2nc(C)c([N+](=O)[O-])c2C)cc1 (stereo not drawn)	-29%	1	3	35%	-8%	-20%
CCOc1ccccc1NS(=O)(=O)c1c(C)nc2sccn2c1=O	7%[59 µM]	.	.	36%	3%	-10%
Clc1cccc(Cl)c1Cn1ccc(C2CC2)n1	31%	16	4	58%	31%	42%
O=C1/C(=C\c2cccc(O)c2O)SC(=S)N1Cc1ccccc1	4.5µM*	?	?	?	13µM*	20µM*
O=[N+]([O-])c1ccc(COc2ccc(Br)cc2CN2CCOCC2)cc1	50µM*	-18	-1	-7%	?	?
CCOC(=O)COc1ccc(F)cc1C(=O)c1ccn2nc(-c3ccc(C)cc3)cc2n1	26%[59 µM]	.	.	55%	-9%	-14%
Cc1c(C(=O)N(Cc2ccc(N(C)C)cc2)CC2CCCO2)oc2ccc(Br)cc12 (stereo not drawn)	13µM*	.	.	?	13µM*	10µM*
COc1ccc(Cl)cc1N/C(N)=N/c1nc(CSc2ccc(C)cc2)cc(=O)[nH]1	-41%[59 µM]	-1	5	9%	-25%	20%
O=C(O)CCc1ccc(-c2ccc(Br)cc2)o1	16µM*	7	0	-36%	56µM*	-36%
CCOc1ccc(S(=O)(=O)Nc2ccc(C(=O)NCC(c3ccccc3)N(C)C)cc2)cc1 (stereo not drawn)	.	-8	-7	1%	-28%	-1%
COc1ccccc1CCNC(=O)C1(c2cccs2)CCOCC1	-2%[59 µM]	.	.	12%	-8%	-2%
CCOc1ccc(NC(=O)CN(C)C(=O)c2cc([N+](=O)[O-])ccc2N2CCCCC2)cc1OCC	2.2µM*	-14	-14	-23%	-34%	-12%
CCCc1c(C(=O)NNc2ccc(C)cc2)cnn1-c1ccccc1	4.5µM*	2	0	-9%	?	?
COc1ccc(CCNC(=O)CSc2cccc3cccnc23)cc1OC	3%	?	?	26%	-6%	-5%
CCOC(=O)C1=NNC(C(=O)c2ccc(C)cc2)C1c1ccc(OC)cc1 (stereo not drawn)	50µM*	-4	-1	20%	-12%	-33%
CCCN(CCC)C(=O)CC(c1ccc(F)cc1)c1ccco1 (stereo not drawn)	45µM*	-1	8	39%	-33%	-32%
CCOC(=O)CSc1nc(N)c2c3c(sc2n1)CCCC3	71µM*	-1	-1	22%	1%	9%
C#Cc1ccc([C@H]2C=C(C(=O)N3CCN(Cc4ccc5c(c4)OCO5)CC3)O[C@@H](OCc3ccc(CO)cc3)C2)cc1	-13%[59 µM]	-15	-19	13%	?	?
Cc1cc(NC(=O)CSc2nnnn2-c2ccc(C)c(Cl)c2)no1	45µM*	5	-8	23%	-7%	7%
CCC(CO)Oc1cc(NCc2ccc(Cl)cc2)c2ncn(C(C)C)c2c1 (stereo not drawn)	.	-8	-2	-21%	50µM*	.
CN(c1ccccc1C(=O)NCc1ccco1)S(C)(=O)=O	-24%[12.7 µM]	0	-2	28%	-24%[57.1 µM]	?
COc1ncnc2c1ncn2CCCNCCCN1CCCC1=O	.	-3	4	.	.	.
C#C[C@]1(O)CC[C@H]2[C@@H]3CCC4=CCCC[C@@H]4[C@H]3C(=C)C[C@@]21CC	5%[12.7 µM]	.	.	.	.	.
Cn1c(=O)c(-c2ccccc2)c(O)c2ccccc21	11%	2	.	41%	-6%	-5%
COC(=O)/C=C1\C(=O)N(c2nc3ccc(OC)cc3s2)C(=S)N1c1ccc(F)cc1	-7%[59 µM]	.	.	.	.	5%
Cc1c(Cl)c(-c2n[nH]c(=S)n2-c2ccc(F)cc2)nn1C	?	7	-3	27%	45µM*	-5%
